Reference: PubChem BioAssay AID651657 (Broad Institute, 2012)
Entries with a potency or affinity are not part of this list.

target: DNA repair and recombination protein RAD54-like (Homo sapiens) (UniProt Q92698); assay: inhibitors of human RAD54 branch migration, confirmation, biochemical, fluorescence, cherry-picked samples, dose series (AID 651657); details: FAM/BHQ fluorescence, 60 min; series mostly up to 50 µM; activity change, negative = inhibition: at the top concentration
Sequence (Q92698 whole entry, looked up): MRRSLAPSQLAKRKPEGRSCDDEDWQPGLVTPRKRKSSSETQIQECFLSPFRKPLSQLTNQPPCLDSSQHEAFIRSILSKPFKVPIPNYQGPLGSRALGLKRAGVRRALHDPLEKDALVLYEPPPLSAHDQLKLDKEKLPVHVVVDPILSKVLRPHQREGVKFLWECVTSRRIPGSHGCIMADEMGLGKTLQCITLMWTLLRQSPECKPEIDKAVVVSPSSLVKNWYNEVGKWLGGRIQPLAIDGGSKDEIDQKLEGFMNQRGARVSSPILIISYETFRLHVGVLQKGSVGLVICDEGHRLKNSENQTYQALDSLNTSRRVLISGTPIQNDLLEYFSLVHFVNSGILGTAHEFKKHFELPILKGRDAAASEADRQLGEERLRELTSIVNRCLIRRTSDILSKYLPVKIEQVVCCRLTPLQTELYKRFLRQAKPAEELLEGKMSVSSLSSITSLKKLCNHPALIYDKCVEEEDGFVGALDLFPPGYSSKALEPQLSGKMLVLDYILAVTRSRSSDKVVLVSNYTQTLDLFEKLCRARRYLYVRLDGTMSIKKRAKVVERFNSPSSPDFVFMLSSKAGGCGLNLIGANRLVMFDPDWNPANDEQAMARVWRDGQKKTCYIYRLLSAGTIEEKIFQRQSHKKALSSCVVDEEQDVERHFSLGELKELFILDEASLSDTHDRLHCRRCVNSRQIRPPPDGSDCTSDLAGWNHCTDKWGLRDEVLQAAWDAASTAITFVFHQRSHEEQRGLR

Activity change, negative = inhibition, inactive:
O=C1C(c2ccc(F)cc2)N(C2CCCCC2)C(=O)CN1C1CCCC1 (stereo not drawn) -0.016%, Cc1cccc(Cn2c(Sc3nc(C)cs3)nc3c2c(=O)[nH]c(=O)n3C)c1 1.49%, CCN1CCN(c2cc(C)c3cc(NC(=S)N4CCCC(C)C4)ccc3n2)CC1 (stereo not drawn) -8.25%, O=c1cc(CSc2n[nH]c(=O)n2C2CC2)c2ccc(O)cc2o1 -3.13%, Cc1c(Cl)ccc(S(=O)(=O)NCCCn2ccnc2)c1Cl 3.66%, COc1ccccc1NC(=O)Cn1nnc2sc3c(c2c1=O)CC(C)(C)OC3 -0.048%, c1ccc(-c2nnc(SCc3nc4ccccc4[nH]3)o2)cc1 1.58%, C=CCN1C(=O)C(C)(C)Nc2ccccc21 -1.14%, COc1ccccc1CNC(=O)c1cccs1 6.77%, CCN1CCN(c2cc(C)c3cc(NC(=S)N4CC(C)CC(C)C4)ccc3n2)CC1 (stereo not drawn) -0.101%, Cc1ccnc(SCC(=O)Nc2sc3c(c2C#N)CCC(C(C)(C)C)C3)n1 (stereo not drawn) 6.25%, O=C(CS(=O)(=O)c1ccccc1)Nc1ccc(Br)cn1 3.03%, COCCCNCCC(CCC(C)C)c1ccc2c(c1)OCO2 (stereo not drawn) 7.05%, NC(=O)C1CCN(c2nc(-c3cccnc3)cs2)CC1 6.26%, O=C(Nc1nnc(COc2ccc(F)cc2)s1)c1ccco1 7.04%, CCN1CCN(c2cc(C)c3cc(NC(=S)N4CCC5(CC4)OCCO5)ccc3n2)CC1 -7.13%, CCN(CC)S(=O)(=O)c1ccc(Cl)c(C(=O)Nc2nnc(C)s2)c1 -3.81%, CC(C)CSc1ncc(-c2cccc(C(F)(F)F)c2)cn1 0.208%, CCC(=O)N(Cc1cc2cc(OC)ccc2[nH]c1=O)c1cc(C)ccc1C 0.681%, O=C(NN1CCOCC1)c1cc(-c2ccc(Cl)c(Cl)c2)nc2ccccc12 1.1%, Cc1ccc(OCC(=O)Nc2cccc(-c3nnc(-c4ccccc4)o3)c2)c(C)c1 3.6%, COC(=O)Nc1nnc(COc2ccccc2)s1 0.398%, COc1ccccc1C(=O)C(O)c1ccccc1OC (stereo not drawn) 6.98%
